Assay [1] can be described thus: alternative oxidase inhibition and growth effect – profiling panel (AID 1259412).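 For growth (% of control): growth monitored over 72 h.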 To be noted: AOX-dependent respiration, at 500 µM; for growth (% of control): O2 uptake, measured here: growth; for O2 uptake (% of control): measured here: O2 uptake, control condition (no AOX).
Assay [2] deals with alternative oxidase (AOX). Described as above. Particulars: AOX-dependent respiration, at 500 µM, stronger effect = lower value.
The mark [3] stands for this setting: AOX-dependent treatment condition, stronger effect = lower value.

Activity calls are given as the source filed them. The rule behind the calls is not given here.

For the compound `O=C(Nc1cccc(C(F)(F)F)c1)c1cccc(F)c1`, the growth (% of control) is 7.63% in assay [1] (setting [3]) and 35.2% in assay [1] (control condition). The results for the O2 uptake (% of control) in assay [1] (stronger effect = lower value) and in assay [2] were 83% and 13.8% (active), respectively.

On to `O=C(Nc1cccc(Cl)c1)c1ccccc1`, for which the figures for the growth (% of control) in assay [1] (setting [3]) and in assay [1] (control condition) were 46.9% and 118%, respectively. For the same compound, the O2 uptake (% of control) in assay [1] (stronger effect = lower value) is 88%; in assay [2], 21.5% (active).

For the compound `Cc1cccc(C(=O)Nc2ccccc2)c1`, the growth (% of control) in assay [1] (setting [3]) turned out to be 50%; in assay [1] (control condition), 83.2%. The results for the O2 uptake (% of control) in assay [1] (stronger effect = lower value) and in assay [2] were 103% and 42.3% (active), respectively.

With `Nc1cccc(S(=O)(=O)c2cccc(NC(=O)c3cccc(F)c3)c2)c1`, the growth (% of control) in assay [1] (setting [3]) was 84%; in assay [1] (control condition), 106%. For the same compound, the results for the O2 uptake (% of control) in assay [1] (stronger effect = lower value) and in assay [2] were 104% and 101% (inactive), respectively.

As for `O=C(Nc1cccc(I)c1)c1cccc(F)c1`, the growth (% of control) came out at 67.2% in assay [1] (setting [3]) and 97.5% in assay [1] (control condition). The values for the O2 uptake (% of control) in assay [1] (stronger effect = lower value) and in assay [2] were 77.3% and 21.9% (active), respectively.

With `O=C(Nc1cccc([N+](=O)[O-])c1)c1cccc(Br)c1`, the growth (% of control) in assay [1] (setting [3]) was determined as 74.5%; in assay [1] (control condition), 80.8%. For the same compound, the O2 uptake (% of control) is 95.1% in assay [1] (stronger effect = lower value) and 23.6% (active) in assay [2].

As for `Nc1cccc(S(=O)(=O)c2cccc(NC(=O)c3cccc(Br)c3)c2)c1`, the growth (% of control) in assay [1] (setting [3]) stood at 86.5%; in assay [1] (control condition) it was 64%. For the same compound, the O2 uptake (% of control) is 105% in assay [1] (stronger effect = lower value) and 110% in assay [2].

As for `Cc1cccc(C(=O)Nc2cccc(OCc3ccccc3)c2)c1`, the figures for the growth (% of control) in assay [1] (setting [3]) and in assay [1] (control condition) were 93.7% and 109%, respectively. Besides, the figures for the O2 uptake (% of control) in assay [1] (stronger effect = lower value) and in assay [2] were 108% and 67.8% (active), respectively.

As to `Cc1cccc(C(=O)Nc2ccccc2C(N)=O)c1`, the growth (% of control) is 74.2% in assay [1] (setting [3]) and 73.9% in assay [1] (control condition). The O2 uptake (% of control) in assay [1] (stronger effect = lower value) is 92.4%; in assay [2], 60.2% (active).

Take `O=C(NCc1ccc2c(c1)OCO2)c1cccc(Cl)c1`: the growth (% of control) in assay [1] (setting [3]) amounted to 55.3%; in assay [1] (control condition), 72%. The O2 uptake (% of control) in assay [1] (stronger effect = lower value) is 101%; in assay [2], 14.2% (active).

On to `O=C(Nc1cccc(Cl)c1)c1cccc(I)c1`, for which the growth (% of control) in assay [1] (setting [3]) was found to be 73%; in assay [1] (control condition), 88.6%. In addition, the O2 uptake (% of control) was 80.5% in assay [1] (stronger effect = lower value) and 15.4% (active) in assay [2].

On to `O=C(Nc1cccc(NC(=O)c2cccc(Cl)c2)c1)c1cccc(Cl)c1`, for which the growth (% of control) in assay [1] (setting [3]) came out at 90.7%; in assay [1] (control condition) it was 114%. The O2 uptake (% of control) in assay [1] (stronger effect = lower value) was 97.7%; in assay [2], 49.2% (active).

Regarding `O=C(Nc1cccc(F)c1)c1cccc(Cl)c1`, the growth (% of control) in assay [1] (setting [3]) was 3.11%; in assay [1] (control condition), 70.3%. In addition, the O2 uptake (% of control) in assay [1] (stronger effect = lower value) was 77.2%; in assay [2], 34.1% (active).

For `COc1cc(NC(=O)c2ccccc2I)cc(OC)c1OC`, the growth (% of control) in assay [1] (setting [3]) came out at 91.6%; in assay [1] (control condition), 90.9%. Also, the figures for the O2 uptake (% of control) in assay [1] (stronger effect = lower value) and in assay [2] were 92.4% and 80% (active), respectively.

`COc1cccc(C(=O)Nc2cccc(C(F)(F)F)c2)c1`: the growth (% of control) in assay [1] (setting [3]) was determined as 11.8%; in assay [1] (control condition), 57.4%. The O2 uptake (% of control) in assay [1] (stronger effect = lower value) was 90.2%; in assay [2] it was 37.6% (active).

Turning to `N#Cc1cccc(C(=O)Nc2cccc(Cl)c2)c1`, the growth (% of control) in assay [1] (setting [3]) was determined as 54.1%; in assay [1] (control condition), 87.1%. Moreover, the O2 uptake (% of control) was 87.4% in assay [1] (stronger effect = lower value) and 27.6% (active) in assay [2].

`N#Cc1cccc(C(=O)Nc2cccc(I)c2)c1`: the growth (% of control) in assay [1] (setting [3]) was 103%; in assay [1] (control condition), 117%. In addition, the O2 uptake (% of control) in assay [1] (stronger effect = lower value) is 87.8%; in assay [2], 32.6% (active).

As to `O=C(Nc1ccc(N2CCOCC2)cc1)c1cccc(Br)c1`, the growth (% of control) came out at 76.7% in assay [1] (setting [3]) and 92.2% in assay [1] (control condition). Besides, the O2 uptake (% of control) was 100% in assay [1] (stronger effect = lower value) and 85% (active) in assay [2].

Turning to `NC(=O)c1ccccc1NC(=O)c1ccccc1`, the growth (% of control) in assay [1] (setting [3]) came out at 84.2%; in assay [1] (control condition), 88.6%. In addition, the O2 uptake (% of control) in assay [1] (stronger effect = lower value) came out at 93.9%; in assay [2], 91.2%.

Turning to `N#Cc1cccc(C(=O)Nc2cccc(Br)c2)c1`, the results for the growth (% of control) in assay [1] (setting [3]) and in assay [1] (control condition) were 62.4% and 89.7%, respectively. For the same compound, the O2 uptake (% of control) in assay [1] (stronger effect = lower value) was 82.6%; in assay [2], 21.3% (active).

As to `N#Cc1cccc(C(=O)Nc2cccc(F)c2)c1`, the growth (% of control) is 55.1% in assay [1] (setting [3]) and 107% in assay [1] (control condition). Also, the O2 uptake (% of control) in assay [1] (stronger effect = lower value) was 103%; in assay [2], 53.5% (active).

As for `COc1cccc(C(=O)Nc2cccc(NC(=O)c3cccc(OC)c3)c2)c1`, the growth (% of control) came out at 95.4% in assay [1] (setting [3]) and 96.8% in assay [1] (control condition). Also, the O2 uptake (% of control) in assay [1] (stronger effect = lower value) is 102%; in assay [2], 79.2% (inactive).

Turning to `Nc1cccc(S(=O)(=O)c2cccc(NC(=O)c3cccc(Cl)c3)c2)c1`, the growth (% of control) in assay [1] (setting [3]) came out at 94.1%; in assay [1] (control condition) it was 83.7%. The results for the O2 uptake (% of control) in assay [1] (stronger effect = lower value) and in assay [2] were 110% and 98.3% (inactive), respectively.

Consider `O=C(Nc1cccc(C(F)(F)F)c1)c1cccc(Br)c1`, for which the growth (% of control) in assay [1] (setting [3]) was determined as 58.1%; in assay [1] (control condition), 99.1%. The results for the O2 uptake (% of control) in assay [1] (stronger effect = lower value) and in assay [2] were 80.2% and 22.3% (active), respectively.

As to `O=C(Nc1cccc([N+](=O)[O-])c1)c1cccc(Cl)c1`, the growth (% of control) in assay [1] (setting [3]) is 84.5%; in assay [1] (control condition) it was 90.6%. The O2 uptake (% of control) in assay [1] (stronger effect = lower value) is 93%; in assay [2], 22.3% (active).

For `O=C(Nc1cccc(I)c1)c1cccc(Br)c1`, the figures for the growth (% of control) in assay [1] (setting [3]) and in assay [1] (control condition) were 88.2% and 103%, respectively. In addition, the values for the O2 uptake (% of control) in assay [1] (stronger effect = lower value) and in assay [2] were 92% and 14.3% (active), respectively.

On to `Cc1cccc(C(=O)NCc2ccc3c(c2)OCO3)c1`, for which the growth (% of control) was found to be 41.6% in assay [1] (setting [3]) and 48.8% in assay [1] (control condition). The values for the O2 uptake (% of control) in assay [1] (stronger effect = lower value) and in assay [2] were 99% and 25.8% (active), respectively.

On to `N#Cc1cccc(C(=O)Nc2cccc(C(F)(F)F)c2)c1`, for which the growth (% of control) in assay [1] (setting [3]) was 49.7%; in assay [1] (control condition), 90.1%. Besides, the O2 uptake (% of control) in assay [1] (stronger effect = lower value) is 89.3%; in assay [2], 28.9% (active).

As to `O=C(Nc1cccc(I)c1)c1cccc(Cl)c1`, the growth (% of control) worked out at 63.1% in assay [1] (setting [3]) and 82.8% in assay [1] (control condition). Further, the O2 uptake (% of control) in assay [1] (stronger effect = lower value) is 88.3%; in assay [2], 13.2% (active).

With `O=C(Nc1cccc(Cl)c1)c1cccc(F)c1`, the growth (% of control) came out at 17.8% in assay [1] (setting [3]) and 60.1% in assay [1] (control condition). For the same compound, the O2 uptake (% of control) in assay [1] (stronger effect = lower value) is 78.3%; in assay [2], 24.6% (active).

Consider `N#Cc1cccc(C(=O)Nc2cccc(OCc3ccccc3)c2)c1`, for which the values for the growth (% of control) in assay [1] (setting [3]) and in assay [1] (control condition) were 108% and 90.3%, respectively. Also, the O2 uptake (% of control) in assay [1] (stronger effect = lower value) was 90.1%; in assay [2], 39.1% (active).

In the case of `Cc1cccc(C(=O)Nc2cccc(I)c2)c1`, the growth (% of control) in assay [1] (setting [3]) is 61.9%; in assay [1] (control condition), 110%. The results for the O2 uptake (% of control) in assay [1] (stronger effect = lower value) and in assay [2] were 93.2% and 13.3% (active), respectively.

Take `COc1cccc(C(=O)NCc2ccc3c(c2)OCO3)c1`: the growth (% of control) in assay [1] (setting [3]) came out at 46.4%; in assay [1] (control condition), 57%. Further, the O2 uptake (% of control) in assay [1] (stronger effect = lower value) was 95.8%; in assay [2], 36.4% (active).

In the case of `O=C(Nc1ccc(-n2ccnc2)cc1)c1cccc(Br)c1`, the growth (% of control) in assay [1] (setting [3]) was 44.9%; in assay [1] (control condition), 75.3%. The O2 uptake (% of control) is 84.4% in assay [1] (stronger effect = lower value) and 72.6% (active) in assay [2].

On to `COc1cccc(C(=O)Nc2cccc(OCc3ccccc3)c2)c1`, for which the growth (% of control) in assay [1] (setting [3]) amounted to 105%; in assay [1] (control condition), 86.7%. Also, the O2 uptake (% of control) in assay [1] (stronger effect = lower value) is 91.3%; in assay [2], 79% (active).

`O=C(Nc1cccc(OCc2ccccc2)c1)c1cccc(I)c1`: the growth (% of control) in assay [1] (setting [3]) was 36.7%; in assay [1] (control condition) it was 57%. Moreover, the O2 uptake (% of control) was 100% in assay [1] (stronger effect = lower value) and 51.2% (active) in assay [2].

For the compound `O=C(Nc1cccc(I)c1)c1ccccc1I`, the growth (% of control) came to 112% in assay [1] (setting [3]) and 94.8% in assay [1] (control condition). For the same compound, the O2 uptake (% of control) in assay [1] (stronger effect = lower value) is 84%; in assay [2], 13.1% (active).

`O=C(Nc1cccc(I)c1)c1cccc(I)c1`: the results for the growth (% of control) in assay [1] (setting [3]) and in assay [1] (control condition) were 87.3% and 90.6%, respectively. In addition, the O2 uptake (% of control) is 96.7% in assay [1] (stronger effect = lower value) and 25.1% (active) in assay [2].

The values above are taken from PubChem BioAssay AID1259412 (Laboratorio de Genomica e Expressao (LGE), UNICAMP, 2018).
